PME-1 inh – PME-1 inhibitors via competitive probe labeling, primary screen, biochemical, fluorescence polarization, FP-Rh probe, HTS; AID 2130, 2009; Protein phosphatase methylesterase 1 (Homo sapiens), Q9Y570; recombinant PME-1; 320,000 compounds, 0.53% hits; inhibition, % at 5.9 µM;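 active = inhibition above the campaign mean of all compounds plus 3 SD, cut at about 26% in these data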;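 also: competitive labeling of PME-1 active site by serine hydrolase directed probe; inhibitors block probe labeling so polarization falls and inhibition rises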
Fam108B inh – mouse Fam108B serine hydrolase inhibitors, primary screen, counter-screen for RBBP9 inhibitor project, biochemical, fluorescence polarization; recombinant Fam108B, FP-Rh probe fluorescence polarization; inhibition, % at 9.51 µM; 300,000 compounds, 0.33% hits;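 active = inhibition above the screen mean inhibition plus 3 SD, computed separately per campaign, cut at about 18% in these data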;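 also: inhibitors lower polarization as less probe binds the enzyme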
LYPLA1 inh – LYPLA1 inhibitors, primary screen, counter-screen for PME1 inhibitor project, biochemical, fluorescence polarization, FP-Rh probe ABPP; recombinant LYPLA1; Acyl-protein thioesterase 1 (Homo sapiens), O75608; inhibition, % at 5.9 µM; 320,000 compounds, 0.16% hits;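 active = inhibition above the mean of all tested compounds plus 3 SD, set per campaign, cut at about 14% in these data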;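 also: inhibitors block serine hydrolase probe labeling of LYPLA1 so polarization falls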
Target sequence (O75608 whole entry, looked up): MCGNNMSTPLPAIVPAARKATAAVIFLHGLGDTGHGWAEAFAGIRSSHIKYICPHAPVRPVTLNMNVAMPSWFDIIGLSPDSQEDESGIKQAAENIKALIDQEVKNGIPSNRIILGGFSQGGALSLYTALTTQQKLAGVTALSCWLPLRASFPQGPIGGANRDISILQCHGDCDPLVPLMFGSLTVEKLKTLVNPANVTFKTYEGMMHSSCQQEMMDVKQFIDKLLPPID
PAD4 FP inh – human PAD4 inhibitors, primary screen, biochemical, fluorescence polarization, 1536-well format; recombinant PAD4, RCA probe fluorescence polarization; inhibition, % at 6.36 µM; 330,000 compounds, 0.41% hits; AID 485272, 2010;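 active = percent inhibition above a cutoff equal to the mean of all tested compounds plus 3 SD, cut at about 15% in these data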
GSTO1 inh – inhibitors of recombinant GSTO1, primary screen, counter-screen for RBBP9 inhibitor project, biochemical, fluorescence polarization; AID 1974, 2009; 300,000 compounds, 1.1% hits; activity-based probe fluorescence polarization; inhibition, % at 5.96 µM;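 active = inhibition above the campaign mean inhibition plus 3 SD, cut at about 35% in these data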
Target sequence (P78417 whole entry, looked up): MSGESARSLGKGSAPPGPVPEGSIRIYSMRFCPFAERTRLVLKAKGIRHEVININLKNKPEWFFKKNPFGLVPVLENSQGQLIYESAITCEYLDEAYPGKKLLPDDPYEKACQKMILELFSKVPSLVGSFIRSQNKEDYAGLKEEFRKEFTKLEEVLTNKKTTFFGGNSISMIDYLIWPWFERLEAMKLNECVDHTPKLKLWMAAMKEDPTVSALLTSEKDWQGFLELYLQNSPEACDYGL
LYPLA2 counter – LYPLA2 inhibitors, primary screen, counter-screen for PME1 inhibitor project, biochemical, fluorescence polarization, FP-Rh probe ABPP | 320,000 compounds, 0.38% hits | inhibition, % at 5.9 µM | recombinant LYPLA2 | Acyl-protein thioesterase 2 (Homo sapiens), O95372 | AID 2177, 2009;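 active = inhibition above the screen-wide mean plus 3 SD, limit set per campaign, cut at about 26% in these data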
Fam108b inh conf – mouse Fam108b serine hydrolase inhibitors, confirmation, counter-screen for RBBP9 inhibitor project, biochemical, fluorescence polarization, triplicate | shares compounds with Fam108B inh | recombinant Fam108b, FP-Rh probe fluorescence polarization | inhibition, % at 9.51 µM | 930 compounds, 44% hits | AID 1978, 2009;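 active = inhibition above a limit from the primary screen, the mean over all compounds plus 3 SD, cut at about 19% in these data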;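 also: inhibitors free the probe so polarization falls as inhibition rises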
Fam108b ABPP HTS – inhibition of mouse Fam108b by HTS hits, late-stage follow-up, biochemical, gel-based ABPP, soluble recombinant form; shares compounds with Fam108B inh; fluorophosphonate probe; inhibition, % at 20 µM; 260 compounds, 44% hits; AID 588649, 2011; in the data active = inhibition above about 40%
Hits are given with their value; – = inactive; · = no result shown. The list is not random: actives were taken first. Their share in the collection is about 1.8%.

SMILES | PME-1 inh | Fam108B inh | LYPLA1 inh | PAD4 FP inh | GSTO1 inh | LYPLA2 counter | Fam108b inh conf | others
CC1(C)CC(=O)C2=C(C1)c1c(ccc3ccccc13)NC2c1cc([N+](=O)[O-])cc([N+](=O)[O-])c1O (centres undefined) | – | 26 | – | – | – | – | 57 | Fam108b ABPP HTS=50
N#Cc1ccccc1NCC(=O)N1CCN(S(=O)(=O)c2ccccc2)CC1 | – | · | – | – | · | – | ·
Oc1ccccc1C1Nc2cccc3cccc(c23)N1 | 46 | 60 | – | – | – | – | 31 | Fam108b ABPP HTS=85
O=c1[nH]c(=O)n(C2CCCCCC2)c(O)c1C=NCc1ccc(F)cc1 | – | – | – | – | – | – | ·
Cc1ccc(OCc2nnc(SCC(=O)Nc3ncc(C)s3)o2)cc1 | – | – | – | – | – | – | ·
CC(C)Cn1c(=O)c2sccc2n2c(CCCC(=O)N3CCC(N4CCCCC4)CC3)nnc12 | – | – | – | – | – | – | ·
Cc1ccc2[nH]c(C(=O)O)c(-c3ccccc3)c2c1 | – | – | – | – | – | – | ·
CCOC(=O)c1ccc(Nc2cc(C)nc(-c3ccccc3)n2)cc1 | – | 18 | – | – | – | – | –
CCOc1ccc(-c2c(C(=O)N/N=C/c3c[nH]c4ccccc34)nnn2-c2nonc2N)cc1 | – | 18.6 | – | – | – | – | –
O=C(CCC1CCCCC1)NCc1ccccn1 | – | – | – | – | – | – | ·
Cc1ccc(/C(N)=N/OC(=O)CN(C)S(=O)(=O)c2ccc(C)cc2)cc1 | – | – | – | – | – | – | ·
COc1ccc(C)cc1Nc1n[n+](-c2ccccc2)c(-c2ccc(N(C)C)cc2)s1 | – | – | – | – | – | – | ·
COC(=O)[C@@]1(C)[C@H]2C(=O)N(Cc3ccccc3)C(=O)[C@H]2[C@H]2CN=C(SCc3ccc(C)cc3)N21 | · | · | · | – | · | · | ·
COc1ccc(C(=O)NC(=S)N2CCN(C)CC2)cc1Br | – | 47 | – | – | – | – | –
COc1ccc(-n2nc(C(=O)NCC(=O)N3CCCC3)c3ccccc3c2=O)c(OC)c1 | – | – | – | – | – | – | ·
C/C(=N\OCc1nc2ccccc2c(=O)n1/N=C/c1cc([N+](=O)[O-])ccc1O)c1ccccc1 | – | 19 | – | – | – | – | –
CN(C)c1ccc(CN(C(=O)c2ccc(Cl)c([N+](=O)[O-])c2)C2CCS(=O)(=O)C2)cc1 (centres undefined) | – | – | – | – | – | – | ·
Cc1c(Br)c(O)c(Br)c2sc(=O)oc12 | – | 29 | – | – | 74 | – | –
CCn1c2ccccc2c2cc(NC(=O)c3ccc([N+](=O)[O-])cc3)ccc21 | – | 25 | – | – | – | – | –
CCOc1ccc(NC(=O)CCCN2C(=O)C(c3ccccc3)Oc3cccnc32)cc1 (centres undefined) | – | – | – | – | – | – | ·
O=[N+]([O-])c1ccc(O)c(Nc2ncnc3ccc(Br)cc23)c1 | 32 | 20 | – | – | – | – | –
Oc1cccc(NC(=S)N=Nc2c(O)[nH]c3ccc(Br)cc23)c1 | 33 | 24 | – | – | – | – | –
COc1cccc(C2C3=C(Nc4[nH]n(-c5ccccc5)c(=O)c42)c2ccccc2C3=O)c1 (centres undefined) | 27.7 | 23.9 | – | – | – | – | 31.1
c1ccc(Cc2noc(CN3CCCC(CN4CCOCC4)C3)n2)cc1 (centres undefined) | – | – | – | – | – | – | ·
O=[N+]([O-])c1cc(/C=N\Nc2nc(-c3ccccc3)cs2)ccc1O | – | 25 | – | – | 63 | – | 25
SMILES | PME-1 inh | Fam108B inh | LYPLA1 inh | PAD4 FP inh | GSTO1 inh | LYPLA2 counter | Fam108b inh conf | others
O=S(=O)(Nc1ccc(Cc2ccncc2)cc1)c1ccc(Cl)c(Cl)c1 | – | – | – | – | – | – | ·
O=c1cnnc(NCc2ccccc2)[nH]1 | – | 22.3 | – | – | – | – | –
COc1ccc(Nc2nnc(SC(C(=O)Nc3ccc(OC)c(Cl)c3)c3ccccc3)s2)cc1 (centres undefined) | 52 | 38 | – | – | – | – | 25
CCCCN(C(=O)c1cccc(N2C(=O)c3ccccc3C2=O)c1)c1c(N)n(CC(C)C)c(=O)[nH]c1=O | – | · | – | – | · | – | ·
Cc1ccc(S(=O)(=O)N(C)C)cc1NC(=O)c1cc(=O)c2ccccc2o1 | – | 21.0 | – | – | – | – | 32.9 | Fam108b ABPP HTS=–
O=C(O)c1nn(-c2ccc(Cl)cc2)ccc1=O | – | – | – | – | – | – | ·
Cc1ccc2cc3cc(C(=O)N(CC(=O)NC4CCCC4)c4cccc(C)c4C)sc3nc2c1 | – | – | – | – | – | – | ·
CCN(Cc1ccccc1)C(=O)Cn1c(=O)n(CC(=O)NCc2ccco2)c(=O)c2sccc21 | – | – | – | – | – | – | ·
c1ccc(SCc2nc3ccccc3[nH]2)nc1 | – | – | – | – | – | – | ·
CCN(CC(=O)Nc1c(C(=O)OC)[nH]c2ccc(Cl)cc12)c1ccc2c(c1)OCO2 | 39.7 | 21.4 | – | – | – | – | –
COc1cccc(Nc2nc(-c3cccc(N4C(=O)c5ccccc5C4=O)c3)cs2)c1 | – | 31 | – | – | – | – | –
c1cc2c3c(cccc3c1)NC1(CCCCC1)N2 | – | – | – | – | – | – | ·
O=C(Cc1cccc2ccccc12)Nc1nc(-c2cccc([N+](=O)[O-])c2)cs1 | – | 20 | – | – | – | – | –
COc1ccc(OC)c(-c2csc(NC(=O)CSc3ccc([N+](=O)[O-])cc3)n2)c1 | – | 21 | – | – | – | – | –
COc1cc(/C=N/Nc2nc(-c3ccc(S(=O)(=O)N(C)C)cc3)cs2)ccc1O | 28 | 21 | – | – | – | – | –
C/C(=N\OCc1nc2ccccc2c(=O)n1/N=C/c1cc(C)cc([N+](=O)[O-])c1O)c1ccccc1 | – | 24 | – | – | – | – | –
CCN(CC)c1nc(N)c2c(N)n(-c3ccccc3C)c(=S)c(C#N)c2c1C#N | – | 20 | – | – | – | – | –
O=C(c1ccco1)N1CCN(CCCCN2C(=O)c3ccccc3C2=O)CC1 | – | – | – | – | – | – | ·
N#Cc1cnc(NN)nc1 | – | – | – | – | – | – | ·
O=C1NC(Cc2ccccc2)c2nc3ccc(F)cc3c(=O)n2-c2cc(Cl)ccc21 (centres undefined) | · | · | · | – | · | · | ·

Compound activity deposited in PubChem by The Scripps Research Institute Molecular Screening Center.
